Our source for the Potency values is PubChem BioAssay (Tox21).

Records with an inconclusive call do not appear. Where a call stands in place of a potency, no number is given. Calls of active or inactive are those of the source. Unless noted, the call rests on the fitted dose curve.

D(2) dopamine receptor (Homo sapiens), sequence (P14416 whole entry, looked up): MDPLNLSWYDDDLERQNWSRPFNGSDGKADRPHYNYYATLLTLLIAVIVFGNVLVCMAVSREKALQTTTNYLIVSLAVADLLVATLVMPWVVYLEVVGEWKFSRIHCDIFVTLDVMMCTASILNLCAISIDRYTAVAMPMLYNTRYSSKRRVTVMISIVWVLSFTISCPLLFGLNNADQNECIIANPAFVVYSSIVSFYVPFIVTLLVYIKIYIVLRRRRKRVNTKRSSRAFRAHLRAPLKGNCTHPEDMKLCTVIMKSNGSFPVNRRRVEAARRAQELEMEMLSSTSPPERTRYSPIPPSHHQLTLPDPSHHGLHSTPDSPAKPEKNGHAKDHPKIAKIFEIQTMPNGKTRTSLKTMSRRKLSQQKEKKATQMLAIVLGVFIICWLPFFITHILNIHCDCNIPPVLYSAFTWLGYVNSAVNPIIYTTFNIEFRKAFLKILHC

The first assay concerns the target D(2) dopamine receptor (Homo sapiens) (UniProt P14416). Kind of assay: Dopamine D2 receptor (DRD2) small molecule agonists, cell-based qHTS assay (AID 1963594). Further: nearly all actives have a fitted effect of over 35% in size. Further: potency means the concentration at half of the fitted maximal effect. As to conditions: HEK293-DRD2 cAMP HTRF, agonist mode, 30 min; series mostly up to 92.4 µM. Summed up:
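HEK293 cells stably expressing human DRD2, pre-treated with PDE inhibitor Ro20-1724 (0.1 mM final) and compound 10 min at room temperature, then stimulated with NKH477 (200nM […]) for 30 min. cAMP read by HTRF (665/620 nm).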
On the technique in general: qHTS replaces the single test concentration by a dilution series.
As for `O=[N+]([O-])c1ccc2c3c(cccc13)CC2`, the Potency entry is “inactive”.

Consider `CC(C)[C@H](C(=O)O[C@H](C#N)c1cccc(Oc2ccccc2)c1)c1ccc(Cl)cc1`, for which the Potency result is “inactive”.

On to `CCC(C(N)=O)N1CCCC1=O` (centres undefined), for which the Potency result is “inactive”.

Consider `O=C(O)CCCCCCNC1c2ccccc2CCc2ccccc21`, for which the Potency result is “inactive”.

Take `COP(=O)(OC)O/C(=C\Cl)c1cc(Cl)c(Cl)cc1Cl`: the Potency entry was “inactive”.

`CS(=O)(=O)c1ccc(C(=O)C2C(=O)CCCC2=O)c(Cl)c1COCC(F)(F)F`: the Potency result was “inactive”.

As for `O=C(N/N=C/c1ccc([N+](=O)[O-])o1)c1cc([N+](=O)[O-])cc([N+](=O)[O-])c1O`, the Potency result is “inactive”.

As to `CCCCC(=O)Cl`, the Potency entry was “inactive”.

`COc1cnc(OC)n2nc(NS(=O)(=O)c3c(OCC(F)F)cccc3C(F)(F)F)nc12`: the Potency entry is “inactive”.

In the case of `COC1=CC(=O)O[C@@H](CCc2ccccc2)C1`, the Potency result was “inactive”.

Take `O=C1C(Cl)C(CCl)CN1c1cccc(C(F)(F)F)c1` (centres undefined): the Potency result was “inactive”.

As to `ClC(Cl)C(Cl)Cl`, the Potency entry was “inactive”.

Regarding `CCCCCCCC(=O)Cl`, the Potency is 0.0017 µM (active).

Take `CCCCCCCCCCCCN(C)C`: the Potency entry is “inactive”.

Take `C=CC[C@]1(O)CC[C@H]2[C@@H]3CCC4=CC(=O)CCC4=C3C=C[C@@]21C`: the Potency entry was “inactive”.

Turning to `Cc1cccc2sc3nncn3c12`, the Potency entry is “inactive”.

For the molecule `CCCCC(CC)COC(=O)OOC(C)(C)C` (centres undefined), the Potency entry was “inactive”.

With `C=C(Cl)CSC(=S)N(CC)CC`, the Potency result is “inactive”.

As to `O=C(CBr)Nc1ccc(Cl)cc1C(=O)c1ccccc1F`, the Potency result was “inactive”.

As to `Nc1ccc(Cl)cc1C(=O)c1ccccc1F`, the Potency result was “inactive”.

Consider `COc1ccc(C=O)cc1O`, for which the Potency result was “inactive”.

Consider `C[C@]12C=CC(=O)C=C1CC[C@@H]1[C@@H]2CC[C@@]2(C)[C@H]1CC[C@]2(C)O`, for which the Potency result is “inactive”.

In the case of `COc1cc(CC(C)N)c(OC)cc1Br` (centres undefined), the Potency was 20 µM (active).

Regarding `N#CCCl`, the Potency entry is “inactive”.

For the molecule `CCCCCCCCCCCCCN1CC(C)OC(C)C1` (centres undefined), the Potency entry is “inactive”.

In the case of `CCN(CC)c1c([N+](=O)[O-])cc(C(F)(F)F)c(N)c1[N+](=O)[O-]`, the Potency result was “inactive”.

Turning to `Cc1cccc(OP(=O)(Oc2cccc(C)c2)Oc2cccc(C)c2)c1`, the Potency result is “inactive”.

On to `O=C(Nc1ccc2[nH]ccc2c1)c1cc2cc(F)ccc2n1Cc1cccc(F)c1`, for which the Potency result was “inactive”.

Consider `NC1=NC(=O)C(c2ccccc2)O1` (centres undefined), for which the Potency entry was “inactive”.

The target is the same in the next assay. Kind of assay: Dopamine D2 receptor (DRD2) small molecule antagonists, cell-based qHTS assay (AID 1963595; active means well fitted inhibition curve with a large enough effect in the signal ratio in the repeat runs, with a control signal flat; the % refers to the signal ratio). Conditions: HEK293-DRD2 cAMP HTRF antagonist mode; series mostly up to 92.4 µM. Summed up:
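HTRF cAMP read-out at 665 and 620 nm emission (340 nm excitation). Antagonist mode: compounds were tested against 12 nM quinpirole in DRD2-HEK293 cells, with 200 nM NKH477 raising cAMP and 0.1 mM Ro20-1724 blocking its breakdown.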
Regarding `CCN(CC)C(=O)N[C@@H]1C=C2c3cccc4[nH]cc(c34)C[C@@H]2N(C)C1`, the Potency result was “inactive”.

In the case of `O=[N+]([O-])c1ccc2c3c(cccc13)CC2`, the Potency entry is “inactive”.

Consider `CCCN(CCC)C(=O)Cc1c(-c2ccc(Cl)cc2)nc2ccc(Cl)cn12`, for which the Potency result is “inactive”.

In the case of `CC(C)[C@H](C(=O)O[C@H](C#N)c1cccc(Oc2ccccc2)c1)c1ccc(Cl)cc1`, the Potency result is “inactive”.

As to `CCC(C(N)=O)N1CCCC1=O` (centres undefined), the Potency entry was “inactive”.

For the molecule `CCOC(=O)C(Cl)Cc1cc(-n2nc(C)n(C(F)F)c2=O)c(F)cc1Cl` (centres undefined), the Potency entry was “inactive”.

For `Oc1ccc2ccc3cccc4ccc1c2c34`, the Potency entry is “inactive”.

In the case of `COP(=O)(OC)O/C(=C\Cl)c1cc(Cl)c(Cl)cc1Cl`, the Potency entry is “inactive”.

On to `CS(=O)(=O)c1ccc(C(=O)C2C(=O)CCCC2=O)c(Cl)c1COCC(F)(F)F`, for which the Potency result is “inactive”.

Take `O=C(N/N=C/c1ccc([N+](=O)[O-])o1)c1cc([N+](=O)[O-])cc([N+](=O)[O-])c1O`: the Potency entry is “inactive”.

On to `CCCCC(=O)Cl`, for which the Potency result was “inactive”.

Take `COC(=O)C(C)N(C(=O)c1ccco1)c1c(C)cccc1C` (centres undefined): the Potency entry is “inactive”.

Take `COc1cnc(OC)n2nc(NS(=O)(=O)c3c(OCC(F)F)cccc3C(F)(F)F)nc12`: the Potency result is “inactive”.

`COC1=CC(=O)O[C@@H](CCc2ccccc2)C1`: the Potency result is “inactive”.

With `O=C1C(Cl)C(CCl)CN1c1cccc(C(F)(F)F)c1` (centres undefined), the Potency entry is “inactive”.

`ClC(Cl)C(Cl)Cl`: the Potency result was “inactive”.

On to `CCCCCCCC(=O)Cl`, for which the Potency entry was “inactive”.

On to `CCCCCCCCCCCCN(C)C`, for which the Potency result is “inactive”.

On to `Cc1cccc2sc3nncn3c12`, for which the Potency result is “inactive”.

For the molecule `CCCCC(CC)COC(=O)OOC(C)(C)C` (centres undefined), the Potency entry is “inactive”.

Turning to `CCOP(=O)(OCC)O/C(=C/Cl)c1ccc(Cl)cc1Cl`, the Potency entry was “inactive”.

For `CNNC`, the Potency entry is “inactive”.

`C=C(Cl)CSC(=S)N(CC)CC`: the Potency result is “inactive”.

`O=C(CBr)Nc1ccc(Cl)cc1C(=O)c1ccccc1F`: the Potency entry was “inactive”.

Consider `Nc1ccc(Cl)cc1C(=O)c1ccccc1F`, for which the Potency result was “inactive”.

For the molecule `COc1ccc(C=O)cc1O`, the Potency result was “inactive”.

In the case of `C[C@]12C=CC(=O)C=C1CC[C@@H]1[C@@H]2CC[C@@]2(C)[C@H]1CC[C@]2(C)O`, the Potency entry is “inactive”.

For `COc1cc(CC(C)N)c(OC)cc1Br` (centres undefined), the Potency result was “inactive”.

`N#CCCl`: the Potency entry was “inactive”.

For the molecule `CCCCCCCCCCCCCN1CC(C)OC(C)C1` (centres undefined), the Potency entry was “inactive”.

Take `CCN(CC)c1c([N+](=O)[O-])cc(C(F)(F)F)c(N)c1[N+](=O)[O-]`: the Potency result was “inactive”.

As for `Cc1cccc(OP(=O)(Oc2cccc(C)c2)Oc2cccc(C)c2)c1`, the Potency result is “inactive”.

For `O=C(Nc1ccc2[nH]ccc2c1)c1cc2cc(F)ccc2n1Cc1cccc(F)c1`, the Potency entry is “inactive”.

For `CSc1ccc(C(=O)C(C)(C)N2CCOCC2)cc1`, the Potency result was “inactive”.

Regarding `COP(=S)(OC)Oc1c(Cl)cc(C)cc1Cl`, the Potency result is “inactive”.
